The subject of experiment [1] is Plasmodium falciparum Sir2 (PF13_0152, Sir2A). Nature of the experiment: pfSir2 binders on small-molecule microarrays, primary screen, biochemical, small-molecule microarray, 635 nm fluorescence (AID 1098).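 Note: score merges spot fluorescence intensity with its signal-to-noise ratio.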 The note with it: small-molecule microarray binding, fluorescence 635 nm; higher = more signal.
Experiment [2] is described as follows: small-molecule microarray binders of probe aDKK1, primary screen, biochemical, biotinylated probe, 635/667 nm fluorescence (AID 1099).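 Note: score merges 667nm spot fluorescence with signal to noise across triplicate slides; reference of the scale not given here.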 The settings on record: higher = more signal.
Experiment [3] is described as follows: small-molecule microarray binders of probe aCHRDL2, primary screen, biochemical, biotinylated probe, 635/667 nm fluorescence (AID 1100). The note with it: higher = more signal.
A short description of experiment [4]: splicing luciferase reporter signal modulators, primary screen, spliceosome inhibition project, cell-based, HEK293, splice +/- reporter (AID 1101).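 Note: HEK293 cells carrying a splicing-competent luciferase reporter gene; test concentration not given here.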 The settings on record: luminescence, 24 h, higher = more signal, called active from +8 up or from −8 down. Background: A reporter such as luciferase makes a cellular process visible.
The target of experiment [5] is Fibroblast growth factor 10 (Homo sapiens) (UniProt O15520). Description: FGF10 binders on small-molecule microarrays, primary screen, biochemical, small-molecule microarray, 635 nm fluorescence (AID 1102). The settings on record: FGF10 binding, fluorescence 635 nm, higher = more signal.
For experiment [6], the system named is glycogen synthase kinase-3 (GSK3A per assay name; protocol says GSK3B). Nature of the experiment: GSK3 binders on small-molecule microarrays, primary screen, biochemical, small-molecule microarray, 635 nm fluorescence, GSK3A (AID 1103). Note: the record names both GSK3A and GSK3B. The note with it: small-molecule microarray binding, fluorescence 635 nm; higher = more signal.
Experiment [7] deals with Epidermal growth factor receptor (Homo sapiens) (UniProt P00533). Nature of the experiment: EGFR binders on small-molecule microarrays, primary screen, biochemical, small-molecule microarray, 635 nm fluorescence (AID 1104).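 Note: score merges 667 nm emission intensity with spot signal to noise over triplicate slides.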 The settings on record: EGFR binding, higher = more signal.
In experiment [8] the target is Follistatin-related protein 3 (Homo sapiens) (UniProt O95633). Description: FSTL3 binders on small-molecule microarrays, primary screen, biochemical, small-molecule microarray, 635 nm fluorescence (AID 1105).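 Note: score merges emission near 667 nm and signal to noise per printed spot across three slides.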 The note with it: FSTL3 binding, higher = more signal.
Experiment [9] addresses Dickkopf-related protein 1 (Homo sapiens) (UniProt O94907). Description: DKK1 binders on small-molecule microarrays, primary screen, biochemical, small-molecule microarray, 635 nm fluorescence scan (AID 1106).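 Note: score merges emission near 667 nm with signal to noise over three replicate slides.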 The note with it: DKK1 binding, higher = more signal.
In experiment [10] the test system is Inhibin beta A chain (activin A). Nature of the experiment: INHBA (activin A) binders on microarrays, primary screen, biochemical, small-molecule microarray, 635 nm fluorescence scan (AID 1107).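 Note: mouse activin A protein probed at 4.33 µg/mL on printed slides; score merges bound-protein fluorescence near 667 nm with spot signal-to-noise.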 The note with it: small-molecule microarray binding, higher = more signal.

Active and inactive are the calls of the source.

Chain of Dickkopf-related protein 1 (Homo sapiens) (O94907 whole entry, looked up): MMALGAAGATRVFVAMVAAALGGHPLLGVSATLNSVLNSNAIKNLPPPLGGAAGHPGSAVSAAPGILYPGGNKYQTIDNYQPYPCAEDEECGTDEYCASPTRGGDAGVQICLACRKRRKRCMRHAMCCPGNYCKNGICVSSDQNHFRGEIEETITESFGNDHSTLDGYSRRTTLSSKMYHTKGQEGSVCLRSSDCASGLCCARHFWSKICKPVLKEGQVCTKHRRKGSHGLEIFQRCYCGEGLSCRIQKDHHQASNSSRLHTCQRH
Chain of Epidermal growth factor receptor (Homo sapiens) (P00533 whole entry, looked up): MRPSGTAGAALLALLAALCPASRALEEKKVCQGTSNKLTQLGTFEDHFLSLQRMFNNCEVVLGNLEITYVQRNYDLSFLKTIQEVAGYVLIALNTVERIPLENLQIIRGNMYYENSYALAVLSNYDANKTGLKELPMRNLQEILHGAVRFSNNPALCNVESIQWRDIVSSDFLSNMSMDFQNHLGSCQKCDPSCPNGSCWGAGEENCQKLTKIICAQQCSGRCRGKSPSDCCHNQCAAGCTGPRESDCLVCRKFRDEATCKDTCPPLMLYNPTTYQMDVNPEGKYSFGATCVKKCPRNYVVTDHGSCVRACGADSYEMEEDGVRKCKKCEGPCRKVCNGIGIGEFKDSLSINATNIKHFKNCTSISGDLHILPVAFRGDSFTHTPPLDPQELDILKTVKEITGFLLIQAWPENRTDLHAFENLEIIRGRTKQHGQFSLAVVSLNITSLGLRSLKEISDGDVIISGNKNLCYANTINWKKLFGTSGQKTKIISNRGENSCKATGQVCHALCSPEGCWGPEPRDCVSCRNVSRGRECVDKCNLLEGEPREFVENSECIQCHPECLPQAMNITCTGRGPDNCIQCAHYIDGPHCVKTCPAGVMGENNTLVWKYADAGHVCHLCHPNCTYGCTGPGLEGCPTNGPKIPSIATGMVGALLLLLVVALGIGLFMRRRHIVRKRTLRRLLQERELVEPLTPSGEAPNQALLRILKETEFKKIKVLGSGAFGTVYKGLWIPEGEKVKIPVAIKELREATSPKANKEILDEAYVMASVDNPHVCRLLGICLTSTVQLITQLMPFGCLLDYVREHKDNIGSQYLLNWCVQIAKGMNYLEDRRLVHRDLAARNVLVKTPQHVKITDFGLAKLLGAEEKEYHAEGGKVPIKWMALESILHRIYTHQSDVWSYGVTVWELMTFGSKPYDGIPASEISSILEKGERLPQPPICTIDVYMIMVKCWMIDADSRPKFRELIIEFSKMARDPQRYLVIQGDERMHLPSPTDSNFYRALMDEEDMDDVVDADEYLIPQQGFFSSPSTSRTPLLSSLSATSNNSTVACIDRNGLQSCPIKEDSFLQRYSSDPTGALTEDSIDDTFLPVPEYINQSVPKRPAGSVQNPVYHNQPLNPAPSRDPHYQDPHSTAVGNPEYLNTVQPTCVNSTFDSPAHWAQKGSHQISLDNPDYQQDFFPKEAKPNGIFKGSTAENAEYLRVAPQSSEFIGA
Chain of Fibroblast growth factor 10 (Homo sapiens) (O15520 whole entry, looked up): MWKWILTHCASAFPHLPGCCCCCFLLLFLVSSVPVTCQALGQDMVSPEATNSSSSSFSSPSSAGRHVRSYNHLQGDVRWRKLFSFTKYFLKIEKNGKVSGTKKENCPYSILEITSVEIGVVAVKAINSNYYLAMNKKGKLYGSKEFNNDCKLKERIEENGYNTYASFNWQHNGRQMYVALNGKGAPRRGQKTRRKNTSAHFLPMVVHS
Chain of Follistatin-related protein 3 (Homo sapiens) (O95633 whole entry, looked up): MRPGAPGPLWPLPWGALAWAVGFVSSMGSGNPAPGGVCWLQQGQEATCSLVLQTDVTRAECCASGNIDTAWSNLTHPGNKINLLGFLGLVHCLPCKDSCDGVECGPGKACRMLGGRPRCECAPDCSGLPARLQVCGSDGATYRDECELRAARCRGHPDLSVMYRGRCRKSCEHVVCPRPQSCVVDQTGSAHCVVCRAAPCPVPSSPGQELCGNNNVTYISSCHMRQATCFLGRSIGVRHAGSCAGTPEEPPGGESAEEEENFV

Take `C[C@]12C(=O)N(CCCO)[C@@H]3C(=O)N(c4ccc(Cl)cc4)CC=CC31O[C@@H]1/C=C\CCCOC(=O)C12` (stereo not given in full): the composite z-score in experiment [1] was 1.83; in experiment [2] it was -0.275; in experiment [3], 0.62; in experiment [5], -0.747; in experiment [6], -1.07; in experiment [7], -0.887. The composite z-score is -0.538 in experiment [8], -1.01 in [9] and 0.232 in [10]. For the same molecule, the z-score in experiment [4] is 0.158 (inactive).

Regarding `COCCOC(=O)N1C(=O)[C@@]2(c3cc(C#Cc4ccc(OC)cc4)ccc31)[C@H](c1ccc(OCCO)cc1)N1[C@H](c3ccccc3)[C@H](c3ccccc3)OC(=O)[C@H]1[C@@H]2C(N)=O`, the composite z-score in experiment [1] came to 1.27; in experiment [2], 0.654; in experiment [3], 0.608; in experiment [5], 1.25; in experiment [6], 1.32; in experiment [7] it was 0.711. Moreover, the composite z-score in experiment [8] was determined as 1.43; in experiment [9], 0.853; in experiment [10], 0.48. For the same molecule, in experiment [4], the z-score is -0.372 (inactive).

Consider `Cc1ccc(C(C)CC(O)C2C=CC3C(=O)N(Cc4ccccc4)C(=O)C3N2n2cnnc2)o1` (stereo not given), for which the composite z-score amounted to 0.755 in [1]; 1.85 in experiment [2]; 1.03 in experiment [3]; 0.841 in experiment [5]; 0.866 in experiment [6]; 0.0138 in [7]. Further, the values for the composite z-score in [8], in experiment [9] and in experiment [10] were 0.668, -0.484 and 1.09, respectively. For the same molecule, the z-score in experiment [4] was -0.665 (inactive).

`COCCCNC(=O)[C@]1(CCS(=O)(=O)c2ccccc2)N=C(c2ccc(OCCCO)cc2)O[C@@H]1c1ccccc1`: the composite z-score is 1.86 in experiment [1]; 0.126 in experiment [2]; 0.937 in experiment [3]; 1.01 in experiment [5]; 1.01 in experiment [6]; 0.304 in experiment [7]. Also, the composite z-score was determined as 0.485 in experiment [8], 0.0266 in experiment [9] and 0.455 in [10]. For the same molecule, the z-score in [4] was -0.594 (inactive).

As to `CC(C)NC(=O)[C@@H]1c2ccccc2C(=O)N(Cc2cc(C(F)(F)F)cc(C(F)(F)F)c2)[C@H]1c1ccc(CO)cc1`, the composite z-score in [1] was 0.46; in experiment [2] it was 0.178; in [3], 0.226; in [5] it was 0.312; in [6], 0.811; in experiment [7], -0.0125. Further, the values for the composite z-score in [8], in experiment [9] and in experiment [10] were 0.504, 0.307 and 0.325, respectively. Also, the z-score in experiment [4] was 0.0833 (inactive).

As for `O=C1O[C@@H](c2ccccc2)[C@@H](c2ccccc2)N2[C@@H](c3ccc(O)cc3)[C@]3(C(=O)Nc4ccc(C#CC5=CCCCC5)cc43)[C@@H](C(=O)Nc3nc4ccccc4s3)[C@H]12`, the composite z-score in experiment [1] was 1.61; in [2], 0.307; in experiment [3], -0.0516; in experiment [5], 1.36; in [6], 1.29; in experiment [7], 0.381. For the same molecule, the composite z-score turned out to be 1.31 in experiment [8], 1.06 in experiment [9] and 1.07 in experiment [10]. For the same molecule, the z-score in experiment [4] was -0.0881 (inactive).

As to `COCCCNC(=O)[C@@H]1c2ccccc2C(=O)N(Cc2cc(F)cc(C(F)(F)F)c2)[C@H]1c1ccc(CO)cc1`, the composite z-score in experiment [1] is 1.69; in experiment [2], -0.0674; in experiment [3], 0.998; in experiment [5], -1.38; in [6] it was -1.72; in [7] it was -1.47. The composite z-score in experiment [8] is -1.13; in [9], -1.35; in experiment [10], -0.104. For the same molecule, the z-score in experiment [4] was -0.0265 (inactive).

Take `CC(C)(C)OC(=O)CC[C@]1(C(=O)N2CCCCC2)N=C(c2ccc(OCCCO)cc2)O[C@H]1c1ccccc1CN=[N+]=[N-]`: the composite z-score in [1] stood at 1.68; in experiment [2], 0.978; in experiment [3], 0.92; in experiment [5], 1.42; in experiment [6] it was 1.3; in experiment [7], 0.604. Moreover, the composite z-score in [8] turned out to be 1.41; in experiment [9], 0.414; in experiment [10] it was 1.21. The z-score in experiment [4] was -3.65 (inactive).

Turning to `CCCCC(CC)C(O)C1C=CC2C(=O)NC(=O)C2N1Nc1ccccn1` (stereo not given), the composite z-score in experiment [1] is 0.768; in [2], 0.189; in experiment [3] it was 0.471; in experiment [5], 0.327; in [6], 0.493; in [7], -0.035. For the same molecule, the composite z-score came out at 0.768 in experiment [8], 0.112 in [9] and 1.33 in experiment [10]. Also, in experiment [4], the z-score is 1.08 (inactive).

Consider `CCN(CC)c1ccc(N2CC=CC34O[C@@H]5/C=C\CCCOC(=O)C5[C@H]3C(=O)N(CCCCCO)[C@@H]4C2=O)cc1` (stereo not given in full), for which the composite z-score was 0.643 in experiment [1]; 0.123 in [2]; 0.397 in experiment [3]; -1.47 in experiment [5]; -1.4 in experiment [6]; -0.983 in experiment [7]. For the same molecule, the composite z-score in [8] is -1.42; in [9] it was -1.01; in experiment [10], -0.399. In addition, in experiment [4], the z-score is 0.643 (inactive).

As for `NCCCCCCNC(=O)[C@H]1C[C@H]2C(=O)N3CCC[C@H]3C(=O)N2[C@H]1c1ccc(O)cc1`, the composite z-score in [1] was found to be 1.22; in experiment [2], 0.0237; in experiment [3], 0.134; in experiment [5], 0.264; in experiment [6], 0.572; in experiment [7], 0.386. For the same molecule, the results for the composite z-score in [8], in [9] and in experiment [10] were 0.747, 0.735 and 0.977, respectively. The z-score in [4] is 0.089 (inactive).

With `NC(=O)NCC#Cc1ccc2c(c1)[C@]1(C(=O)N2)[C@H](c2ccc(OCCO)cc2)N2[C@H](c3ccccc3)[C@H](c3ccccc3)OC(=O)[C@H]2[C@@H]1C(=O)N1CCN(c2ncccn2)CC1`, the composite z-score in experiment [1] was 0.664; in experiment [2], -0.356; in experiment [3], -0.417; in experiment [5] it was 0.621; in experiment [6], 0.0283; in experiment [7], 0.231. The composite z-score amounted to 0.232 in [8], 0.209 in experiment [9] and 1.29 in experiment [10]. Moreover, the z-score in [4] is -0.115 (inactive).

`C=CCOC(=O)[C@H]1[C@@H]2C(=O)O[C@@H](c3ccccc3)[C@@H](c3ccccc3)N2[C@@H](c2ccc(OCCOC(=O)[C@H]3C[C@H]4C(=O)N[C@@H](CCCCN(C)C)C(=O)N4[C@H]3c3ccc(O)cc3)cc2)[C@]12C(=O)Nc1ccccc12`: the composite z-score in experiment [1] stood at 0.436; in experiment [2] it was 0.638; in experiment [3], 0.4; in experiment [5], 1; in experiment [6], 0.957; in experiment [7] it was 0.606. The composite z-score was found to be 1.4 in experiment [8], 0.805 in experiment [9] and 1.04 in experiment [10]. In experiment [4], the z-score was -0.226 (inactive).

`Cc1ccccc1C(O)C1C=CC2C(=O)N(Cc3ccccc3)C(=O)C2N1n1cnnc1` (stereo not given): the composite z-score in [1] is 0.996; in experiment [2], 0.363; in experiment [3], 0.118; in experiment [5] it was 0.517; in experiment [6] it was 0.644; in [7] it was -0.126. Also, the values for the composite z-score in experiment [8], in experiment [9] and in [10] were 0.834, 0.189 and 0.837, respectively. In addition, in experiment [4], the z-score was -0.512 (inactive).

For the molecule `C[N+](C)(C)CCCCCCNC(=O)[C@@H]1C[C@@H]2C(=O)NCC(=O)N2[C@@H]1c1ccc(O)cc1`, the composite z-score in experiment [1] was 1.43; in [2] it was -0.171; in experiment [3], 0.135; in [5], 0.963; in experiment [6] it was 0.657; in [7] it was 0.0357. The composite z-score is 1.39 in [8], 1.19 in [9] and 0.277 in experiment [10]. The z-score in [4] is 0.605 (inactive).

As for `CCCN1C(=O)[C@@]2(Cc3ccccc3)N=C(c3ccc(OCCCO)cc3)O[C@H]2c2ccccc21`, the composite z-score turned out to be 1.61 in [1]; 0.0149 in experiment [2]; 0.707 in [3]; 0.926 in [5]; 1.14 in [6]; 0.234 in [7]. Moreover, the composite z-score in [8] was 0.63; in experiment [9], -0.234; in experiment [10], 1.14. In addition, in experiment [4], the z-score was -0.872 (inactive).

Consider `C=C[C@H](C)[C@H](OC(=O)Nc1ccc(SC)cc1)c1ccc(O)c2ccccc12`, for which the composite z-score is 0.454 in [1]; -0.579 in experiment [2]; -0.121 in experiment [3]; 0.0716 in experiment [5]; -0.266 in experiment [6]; -0.0236 in experiment [7]. The composite z-score in experiment [8] was 0.284; in experiment [9], 0.159; in experiment [10], 0.289. For the same molecule, in [4], the z-score is -2.12 (inactive).

(Values after PubChem BioAssay.)
